Consider 68 compounds from the antibiotic and cytotoxicity screens of Wong et al. (2023).

Each structure is given as a SMILES string. The whole screen tested about 39,000 compounds, of which about 3,300 (8.5%) were called active. Many of the other results were omitted from the sample, so actives are more common in it than they were.

The test system of this assay is HepG2. The experiment in a line: cytotoxicity call (relative viability < 0.9). Particulars: 10 µM.
In the case of `COc1ccc(CN(C)C[C@@H]2OCCCC[C@@H](C)Oc3ccc(NS(=O)(=O)c4ccc(OC)cc4)cc3C(=O)N([C@H](C)CO)C[C@@H]2C)cc1`, the cytotoxicity call is “inactive”.

As to `C[C@@H]1CN([C@@H](C)CO)S(=O)(=O)c2ccc(C#CC(C)(C)O)cc2O[C@H]1CN(C)C(=O)C1CCCCC1`, the cytotoxicity call is “inactive”.

Turning to `COc1ccc(NC(=O)Nc2ccc3c(c2)C(=O)N([C@@H](C)CO)C[C@H](C)[C@H](CN(C)CC2CCCCC2)OCCCC[C@H](C)O3)cc1`, the cytotoxicity call is “active”.

As to `C[C@@H]1CCCCO[C@@H](CN(C)S(C)(=O)=O)[C@@H](C)CN([C@H](C)CO)C(=O)c2cc(NS(=O)(=O)c3cccs3)ccc2O1`, the cytotoxicity call is “inactive”.

Consider `CO[C@@H]1CN(C)C(=O)c2ccc(NC(=O)Nc3ccccc3F)cc2OC[C@H](C)N(Cc2ccccc2C(=O)O)C[C@H]1C`, for which the cytotoxicity call was “inactive”.

As for `C[C@H](CO)N1C[C@H](C)[C@@H](CN(C)Cc2ccc(C(=O)O)cc2)Oc2ccc(NC(=O)Nc3ccc(C(F)(F)F)cc3)cc2C1=O`, the cytotoxicity call is “inactive”.

As to `CN1C(=O)c2cc(NC(=O)c3ccc(C(F)(F)F)cc3)ccc2OC[C@@H]2O[C@@H](CC(=O)NC3Cc4ccccc4C3)CC[C@@H]21`, the cytotoxicity call was “active”.

On to `C[C@H](CO)N1C[C@H](C)[C@H](CN(C)Cc2ccc(Cl)c(Cl)c2)OCCCC[C@H](C)Oc2ccc(NC(=O)Nc3ccc(F)cc3)cc2C1=O`, for which the cytotoxicity call was “active”.

For `C[C@@H]1CN([C@H](C)CO)C(=O)Cc2cc(NC(=O)CCCCCC(=O)Nc3ccccc3N)ccc2O[C@@H]1CN(C)Cc1ccc(-c2ccccc2)cc1`, the cytotoxicity call was “active”.

Consider `C[C@H](CO)N1C[C@H](C)[C@H](CN(C)Cc2ccccc2)OCCCC[C@H](C)Oc2ccc(NC(=O)Nc3ccccc3)cc2C1=O`, for which the cytotoxicity call is “inactive”.

For the compound `CC(C)NC(=O)Nc1cccc2c1O[C@H](CN(C)Cc1ccc(Oc3ccccc3)cc1)[C@@H](C)CN([C@H](C)CO)C2=O`, the cytotoxicity call is “inactive”.

On to `COc1ccc([C@@H](NC(=O)C2CCN(Cc3ccc(Oc4ccccc4)cc3)CC2)c2ccccn2)cc1`, for which the cytotoxicity call was “inactive”.

In the case of `CN1C(=O)c2cc(NC(=O)c3cccs3)ccc2OC[C@@H]2O[C@@H](CC(=O)NCC(F)(F)F)CC[C@@H]21`, the cytotoxicity call is “inactive”.

For the compound `O=C1c2ccccc2[C@@]2(Cc3ccccc3N(CC(F)(F)F)C2=O)[C@H](c2ccc(CO)cc2)N1Cc1ccccc1`, the cytotoxicity call was “inactive”.

For `C[C@@H]1CN([C@H](C)CO)C(=O)c2cc(NC(=O)Nc3ccccc3)ccc2O[C@@H](C)CCCCO[C@H]1CN(C)S(=O)(=O)c1ccc(Cl)cc1`, the cytotoxicity call is “active”.

Take `CC(C)NCCCC[C@H](NC(=O)[C@H]1CCC(=O)N[C@@H](Cc2ccccc2)C(=O)N[C@H](Cc2ccc(O)cc2)C(=O)N[C@@H](CCCCNC(C)C)C(=O)N[C@H](CCCN=C(N)N)C(=O)N[C@@H](Cc2ccc3ccccc3c2)C(=O)NCC(=O)N1)C(N)=O`: the cytotoxicity call was “inactive”.

On to `CCCN(C)C[C@@H]1OCCCC[C@H](C)Oc2ccc(NC(=O)Nc3ccc(F)cc3)cc2C(=O)N([C@H](C)CO)C[C@@H]1C`, for which the cytotoxicity call was “inactive”.

In the case of `Cc1ccc(S(=O)(=O)Nc2cccc3c2O[C@H](CN(C)C(=O)Nc2ccc(C(F)(F)F)cc2)[C@H](C)CN([C@H](C)CO)C3=O)cc1`, the cytotoxicity call was “inactive”.

Regarding `C[C@@H]1CCCCO[C@@H](CN(C)CC2CC2)[C@H](C)CN([C@H](C)CO)C(=O)c2cc(NC(=O)Nc3cccc4ccccc34)ccc2O1`, the cytotoxicity call was “inactive”.

On to `C[C@@H]1CCCCO[C@@H](CN(C)Cc2ccncc2)[C@H](C)CN([C@H](C)CO)C(=O)c2cc(NS(=O)(=O)c3ccc(Cl)cc3)ccc2O1`, for which the cytotoxicity call is “inactive”.

Consider `C=CCC[C@@H](Cc1ccc(F)cc1)C(=O)OC[C@@H](NC(=O)[C@@H](CC=C)CC(=O)N[C@H](CO)Cc1ccccc1)C(C)(C)C`, for which the cytotoxicity call is “active”.

In the case of `O=C(C[C@H]1CC[C@@H]2[C@H](COC[C@@H](O)CN2C(=O)Nc2cc(Cl)cc(Cl)c2)O1)N1CCOCC1`, the cytotoxicity call is “inactive”.

For `Cc1ccc(S(=O)(=O)N(C)C[C@@H]2Oc3c(NS(=O)(=O)c4cccs4)cccc3C(=O)N([C@@H](C)CO)C[C@H]2C)cc1`, the cytotoxicity call was “inactive”.

On to `C[C@@H]1CN([C@@H](C)CO)C(=O)Cc2cc(NC(=O)Nc3ccccc3)ccc2O[C@H]1CN(C)Cc1ccc(-c2ccccc2)cc1`, for which the cytotoxicity call was “active”.

`CN(C)CCCNC(=O)C[C@@H]1C=C[C@H](NS(=O)(=O)c2ccccc2)[C@@H](CO)O1`: the cytotoxicity call is “inactive”.

As for `C[C@H]1CC/C=C\[C@H]2O[C@@]34C=CCN(c5ccc(Cl)cc5)C(=O)[C@H]3N(CCO)C(=O)[C@]4(C)[C@@H]2C(=O)O1`, the cytotoxicity call was “inactive”.

On to `C#CC1(O)CCC2C3CCc4cc(OC)ccc4C3CCC21C` (stereo not drawn), for which the cytotoxicity call is “active”.

On to `Cc1noc(C)c1NC(=O)Nc1ccc2c(c1)C(=O)N([C@H](C)CO)C[C@H](C)[C@H](CN(C)Cc1ccc(C(F)(F)F)cc1)O2`, for which the cytotoxicity call was “inactive”.

With `Cc1cccc(C)c1NC(=O)c1ccccc1C(=O)O`, the cytotoxicity call is “active”.

As to `CCN(CC)C(=S)SSC(=S)N(CC)CC`, the cytotoxicity call is “active”.

Consider `COc1ccc(CN(C)C[C@@H]2OCCCC[C@H](C)Oc3ccc(NC(=O)Nc4ccc(F)cc4)cc3C(=O)N([C@@H](C)CO)C[C@H]2C)cc1`, for which the cytotoxicity call is “inactive”.

On to `C[C@H](CO)N1C[C@H](C)[C@@H](CN(C)C(=O)Nc2cccc3ccccc23)Oc2ccc(NC(=O)Cc3ccccc3)cc2CC1=O`, for which the cytotoxicity call was “inactive”.

`C[C@H](CO)N1C[C@H](C)[C@@H](CN(C)Cc2ccc(Oc3ccccc3)cc2)Oc2ncc(-c3ccncc3)cc2C1=O`: the cytotoxicity call was “inactive”.

Turning to `C=CC(C1=CC(=O)C(OC)=CC1=O)c1ccc(O)cc1` (stereo not drawn), the cytotoxicity call was “active”.

As to `COc1cccc(S(=O)(=O)N2C[C@@H](O)COC[C@@H]3O[C@H](CC(=O)N4CCN(C)CC4)CC[C@H]32)c1`, the cytotoxicity call is “inactive”.

Regarding `COc1ccc(NC(=O)N(C)C[C@@H]2OCCCC[C@H](C)Oc3ccc(NC(=O)Nc4ccc5c(c4)OCO5)cc3C(=O)N([C@@H](C)CO)C[C@H]2C)cc1`, the cytotoxicity call is “inactive”.

In the case of `COc1ccc(CN(C)C[C@@H]2OCCCC[C@@H](C)Oc3ccc(NC(=O)CCC(F)(F)F)cc3C(=O)N([C@@H](C)CO)C[C@@H]2C)cc1`, the cytotoxicity call was “inactive”.

With `CO[C@H]1CN(C)C(=O)c2cc(NC(=O)CC(F)(F)F)ccc2OC[C@@H](C)N(S(=O)(=O)c2cn(C)cn2)C[C@@H]1C`, the cytotoxicity call is “inactive”.

Turning to `C[C@H](CO)N1C[C@H](C)[C@@H](CN(C)S(=O)(=O)c2cn(C)cn2)OCc2ccccc2-c2c(n(C)c3ccccc23)C1=O`, the cytotoxicity call was “inactive”.

With `COc1ccccc1OC[C@@H](O)CO`, the cytotoxicity call was “inactive”.

Turning to `C[C@@H]1CN([C@H](C)CO)C(=O)Cc2cc(NC(=O)Cn3cnnn3)ccc2O[C@H]1CN(C)S(=O)(=O)c1ccc(F)cc1`, the cytotoxicity call is “inactive”.

Consider `CC(C)(C)[C@H]1CCc2c(sc3nc(-c4ccccc4)cn23)C1`, for which the cytotoxicity call was “inactive”.

As for `C[C@H](CO)N1C[C@H](C)[C@H](CN(C)Cc2ccc(Oc3ccccc3)cc2)Oc2ccc(NS(=O)(=O)c3ccc(Cl)cc3)cc2C1=O`, the cytotoxicity call was “inactive”.

In the case of `CCO[C@H]1OC(C(=O)N2CCN(Cc3ccc4c(c3)OCO4)CC2)=C[C@@H](C)[C@@H]1CCCOC(=O)NCCCCCC(=O)NO`, the cytotoxicity call is “inactive”.

In the case of `CCOC(=O)[C@H]1CC(C)=NNC1=O`, the cytotoxicity call was “inactive”.

On to `COc1ccc(CN(C)C[C@@H]2OCCCC[C@@H](C)Oc3ccc(NC(=O)Nc4ccc(F)cc4)cc3C(=O)N([C@@H](C)CO)C[C@H]2C)cc1`, for which the cytotoxicity call was “active”.

In the case of `C[C@@H]1CN([C@H](C)CO)C(=O)c2cc(-c3cncnc3)cnc2O[C@@H]1CN(C)C(=O)CN1CCOCC1`, the cytotoxicity call was “inactive”.

For the compound `COc1ccc(S(=O)(=O)Nc2ccc3c(c2)C(=O)N([C@@H](C)CO)C[C@@H](C)[C@H](CN(C)C(=O)Nc2c(C)noc2C)OCCCC[C@H](C)O3)cc1`, the cytotoxicity call is “inactive”.

With `CCc1nc2ccc(C(=O)N3CCN(S(=O)(=O)CC)CC3)cn2c1N(CC)C(=O)CCC1CCCC1`, the cytotoxicity call was “inactive”.

As to `NC(Cc1cc(I)c(Oc2cc(I)c(O)c(I)c2)c(I)c1)C(=O)[O-].[Na+]` (stereo not drawn), the cytotoxicity call was “inactive”.

As to `C[C@H]1CN([C@@H](C)CO)C(=O)CCCn2nncc2CO[C@H]1CN(C)C(=O)Nc1ccccc1C(F)(F)F`, the cytotoxicity call was “active”.

`Cc1ccc(S(=O)(=O)Nc2ccc3c(c2)C(=O)N([C@@H](C)CO)C[C@@H](C)[C@H](CN(C)C(=O)NC2CCCCC2)OCCCC[C@H](C)O3)cc1`: the cytotoxicity call was “inactive”.

Consider `CCCN(C)C[C@@H]1OCCCC[C@@H](C)Oc2ccc(NS(=O)(=O)c3cn(C)cn3)cc2C(=O)N([C@H](C)CO)C[C@@H]1C`, for which the cytotoxicity call was “inactive”.

On to `C[C@@H]1CN([C@@H](C)CO)C(=O)CCCn2cc(nn2)CO[C@H]1CN(C)C(=O)Nc1ccc2c(c1)OCCO2`, for which the cytotoxicity call is “inactive”.

For `C[C@H]1CCCCO[C@H](CN(C)S(=O)(=O)c2ccc(Cl)cc2)[C@@H](C)CN([C@@H](C)CO)C(=O)c2cc(NC(=O)Nc3ccc(C(F)(F)F)cc3)ccc2O1`, the cytotoxicity call is “inactive”.

For the compound `C[C@@H]1CN([C@H](C)CO)C(=O)c2cc(NC(=O)Nc3ccc(F)cc3)ccc2O[C@H]1CN(C)CC1CCCCC1`, the cytotoxicity call is “inactive”.

Regarding `Cc1noc(C)c1NC(=O)Nc1ccc2c(c1)C(=O)N([C@H](C)CO)C[C@H](C)[C@H](CN(C)C(=O)C1CCCCC1)OCCCC[C@H](C)O2`, the cytotoxicity call was “inactive”.

As for `O=C(C[C@@H]1CC[C@H](NS(=O)(=O)c2ccc(F)cc2)[C@@H](CO)O1)N1CCC(Cc2ccccc2)CC1`, the cytotoxicity call was “inactive”.

Consider `COc1cc(OC)c2c(c1)OC(c1ccccc1)CC2=O` (stereo not drawn), for which the cytotoxicity call is “inactive”.

Consider `C[C@@H]1CCCCO[C@H](CN(C)CC2CCCCC2)[C@@H](C)CN([C@H](C)CO)C(=O)c2cc(NS(=O)(=O)c3cccs3)ccc2O1`, for which the cytotoxicity call was “inactive”.

In the case of `COc1ccc(NC(=O)Nc2ccc3c(c2)C(=O)N([C@H](C)CO)C[C@@H](C)[C@@H](CN(C)Cc2ccc4c(c2)OCO4)OCCCC[C@@H](C)O3)cc1`, the cytotoxicity call is “active”.

As for `COc1ccc(S(=O)(=O)N(C)C[C@@H]2Oc3ccc(NC(=O)C4CC4)cc3C(=O)N([C@@H](C)CO)C[C@H]2C)cc1`, the cytotoxicity call is “inactive”.

As to `C[C@H](CO)N1C[C@H](C)[C@@H](CN(C)S(=O)(=O)c2ccc(F)cc2)Oc2ccc(NC(=O)Cn3cnnn3)cc2CC1=O`, the cytotoxicity call was “inactive”.

In the case of `C[C@@H]1CCCCO[C@@H](CN(C)CC2CCCCC2)[C@@H](C)CN([C@H](C)CO)C(=O)c2cc(NC(=O)Nc3ccc(F)cc3)ccc2O1`, the cytotoxicity call was “inactive”.

For the compound `Cc1ccc(S(=O)(=O)N(C)C[C@@H]2Oc3ccc(NS(=O)(=O)c4c(C)noc4C)cc3C(=O)N([C@@H](C)CO)C[C@H]2C)cc1`, the cytotoxicity call is “inactive”.

For `CS(=O)(=O)NC[C@@]12COC[C@H]1CN(C(=O)c1cnccn1)C2`, the cytotoxicity call is “inactive”.

With `Cc1noc(C)c1NC(=O)Nc1ccc2c(c1)C(=O)N([C@H](C)CO)C[C@@H](C)[C@H](CN(C)C(=O)Nc1ccc(C(F)(F)F)cc1)OCCCC[C@H](C)O2`, the cytotoxicity call is “inactive”.

Take `C#CC1(O)CCC2C3CCc4cc(O)ccc4C3CCC21C` (stereo not drawn): the cytotoxicity call was “active”.
